# Hits are enriched below; roughly 3.5% of the tested compounds scored in any of these assays.
# Pf apPOL block = Pf-apPOL inhibitors, biochemical, fluorescence. Plasmodium falciparum apicoplast DNA polymerase (apPOL). 0.25% of 210,000 active. inhibition, % at 10 µM. Recombinant Pf-apPOL, molecular beacon fluorescence, 1.5 h
# mHTT CaM bind = mutant huntingtin-calmodulin interaction inhibitors – biochemical, AlphaScreen, primary screen; AlphaScreen His-mHTT/GST-CaM binding, luminescence; P42858; 3.6% of 190,000 active; inhibition, % at 15 µM;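 note: 0% = both proteins with DMSO and 100% = one protein alone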
# Numbers without * were called inactive; · = no result shown; ! = not confirmed by another sample. Cut-off read from the data, not from the text of the source: active = inhibition above about 50%; inactive = the rest.
SMILES,Pf apPOL block,mHTT CaM bind
Fc1cccc2c1NC(c1ccc(Br)cc1)C1CC=CC21 (stereo unspecified),4,40
Cc1cccnc1Nc1nc(-c2ccc(O)cc2O)cs1,-14,100*
Cc1cc(-c2nnc(NC(=O)c3ccc4ncsc4c3)o2)nn1C,-18,43
Fc1cccc2c1NC(c1ccc(Cl)cc1)C1CC=CC21 (stereo unspecified),2,59*
O=C1OC(c2ccccc2)=N/C1=C/c1ccc(-c2ccc(Cl)c(C(=O)O)c2)o1,-2,20
O=C(NCCCO)NCC12CC3CC(CC(C3)C1)C2,5,-6
Cc1ccc(O)c(CN2CCCn3cccc3C2c2cccc(O)c2)c1 (stereo unspecified),-4,100*
Cc1ccc2c(c1)NC1(CCN(C(=O)CSCc3ccc(F)cc3)CC1)c1cccn1-2,-7,100*
O=C(c1ccoc1)N1CCCC(c2ccnc(Nc3cccc(F)c3)n2)C1 (stereo unspecified),-2,72*
COc1cccc(C2c3sc(=O)[nH]c3SC3C4CCC(C4)C23)c1O (stereo unspecified),-6,49
N#Cc1ccc(N2C=C(C(=O)N3CCCC3)S(=O)(=O)c3ccc(Cl)cc32)cc1,1,1
Fc1ccc(C2Oc3ccccc3C3=C2C(c2cccs2)n2ncnc2N3)cc1 (stereo unspecified),-3,61*
O=C(CN(Cc1ccccc1Cl)S(=O)(=O)c1ccc(Cl)cc1)NCc1cccnc1,-4,14
O=C1C(=O)N(Cc2csc(-c3ccc(Cl)cc3)n2)c2ccc(Br)cc21,0,46
Cc1ccc([N+](=O)[O-])cc1NC(=O)C1CC1,0,0
CCC(C)NC(=O)C1CC(c2ccc(F)c(C)c2)CN(C(=O)c2ccccc2)C1 (stereo unspecified),2,96*
Cc1cccc(N2COc3ccc(Cl)cc3C2)c1C,0,96*
Cc1ccc(C)c(S(=O)(=O)n2nnc3cc(Cl)ccc32)c1,-2,-6
CCOc1cc(/C=C2/SC(=Nc3ccccc3)NC2=O)ccc1OC,6,26
CCC(=O)N1CCCC(c2ccnc(Nc3ccc(C)cc3)n2)C1 (stereo unspecified),-12,56*
COc1ccc(C2CC(=O)Oc3cc(OC)c(OC)c(OC)c32)cc1 (stereo unspecified),-1,2
COc1cc(SC)ccc1C(=O)Nc1nc2ccc(S(C)(=O)=O)cc2s1,0,63*
O=C(Nc1ccc(Cl)cc1F)c1cc(S(=O)(=O)N2CCOCC2)ccc1F,-2,1
O=C(Nc1ccc(F)cc1F)N1CCC2(CC1)Nc1cc(F)ccc1-n1cccc12,1,50
CC(=O)c1ccc(NS(=O)(=O)c2ccc3[nH]c4c(c3c2)CCCC4)cc1,-4,63*
SMILES,Pf apPOL block,mHTT CaM bind
COc1cccc(CNC(=O)c2cn3c(n2)COCC3)c1OC,-4,-2
CCN(CCN(C)C)Cc1ccc([N+](=O)[O-])cc1,1,-2
Cc1ccc(OCc2nc3ccccc3n2C(C)C)cc1,-2,-17
Cc1ccc(C)c(S(=O)(=O)Nc2ccc3oc(=O)sc3c2)c1,73*,24
N#CCc1nn(-c2ccccc2)c(N)c1C#N,0,4
CCCC1c2cccn2CCN1C(=O)Nc1cccc(C(F)(F)F)c1 (stereo unspecified),-4,55*
Fc1cc(F)cc(CN2CCc3nc(Nc4ccc5c(c4)OCO5)ncc3C2)c1,-1,73*
O=C(CS(=O)(=O)c1cn(Cc2ccccc2Cl)c2ccccc12)Nc1nccs1,0,28
CN1CCC2(CC1)N=C(c1cc(Cl)ccc1O)CC(c1ccccc1O)N2 (stereo unspecified),-3,45
Cc1ccc(-n2cc(-c3ccc4c(c3)OCO4)[nH]c2=O)cc1,1,70*
CCOc1cc2c(c([N+](=O)[O-])c1)NC(c1ccccc1)C1CC=CC21 (stereo unspecified),-2,57*
Cc1ccc(NC(=O)N2CCCC2c2nc(-c3ccccc3C)no2)cc1C (stereo unspecified),-4,4
CC(C)C1C(=O)N(Cc2cn(CC3CCCCC3)nn2)CCS(=O)(=O)N1Cc1ccc(-c2ccc(F)cc2)cc1 (stereo unspecified),-5,22
O=c1c([N+](=O)[O-])c(O)c2ccccc2n1-c1ccccc1,-3,-6
Cc1cccc(C2CCCN2C(=O)Cc2cccc(F)c2)c1 (stereo unspecified),1,3
O=S(=O)(c1cccs1)n1nnc2ccccc21,-6,84*!
CC1CN(C)CC(C)C1=O (stereo unspecified),·,-7
Cc1cc(O)c(C(C[N+](=O)[O-])c2ccc(Cl)cc2Cl)c(=O)o1 (stereo unspecified),2,3
CCOC(=O)CCCN1C(=O)C(=Cc2ccc3c(c2)OCO3)SC1=S,-6,14
COc1ccc([N+](=O)[O-])cc1NC(=O)C1CCCCC1,-2,-2
Clc1ccc2c(c1)Nc1ccccc1S2,·,40
Cc1cccc(NC(=O)Cn2ccc3c(=O)[nH]ccc32)c1C,54*,13
Cc1cc(OCC(=O)N2CCCCC2CCN2CCCC2)ccc1Cl (stereo unspecified),-10,14
COc1cccc(CN2CCc3nc(Nc4ccc5c(c4)OCCO5)ncc3C2)c1OC,1,44
Cc1ccc(-c2nc3ncccc3o2)cc1NC(=O)c1ccccc1Cl,-2,1
SMILES,Pf apPOL block,mHTT CaM bind
Cc1ccc(-c2ccc(CN3C(C(C)C)C(=O)N(Cc4cn(CCC5OCCO5)nn4)CCS3(=O)=O)cc2)c(C)c1 (stereo unspecified),-3,74*
O=C(NCC1CCCO1)c1c(NC(=O)C2COc3ccccc3O2)sc2c1CCCC2 (stereo unspecified),12,-2
COc1c(S(=O)(=O)n2nnc3ccccc32)ccc(Cl)c1Cl,-7,87*!
CCn1cnc2ccc(-c3noc(Cc4ccccc4Cl)n3)cc21,-1,7
COc1cc(C(CC(=O)N2CCCC2)c2c(OC)cc(OC)c3c(-c4ccccc4)cc(=O)oc23)cc(OC)c1OC (stereo unspecified),3,52*
C[N+]1(CC(O)COc2ccc(C34CC5CC(CC(C5)C3)C4)cc2)CCCCCC1 (stereo unspecified),-4,91*
c1ccc2c3c([nH]c2c1)CN(Cc1ccc2c(c1)OCO2)CC3,-2,29
COc1ccc(-c2nnc(NC(=O)CCCS(=O)(=O)Cc3ccccc3)o2)c(OC)c1,1,8
O=C(c1ccc(Oc2ccccc2)cc1)N1CC(c2nc3ccccc3[nH]2)C1,-28,100*
CCCn1ccc2sc(C)c(C(=O)N3CCN(c4ccccc4)CC3)c2c1=O,2,35
Cc1cc(C)nc(Nc2nc(CC(=O)NCc3ccccn3)cs2)n1,-4,13
O=C(NCc1ccccc1Cl)C1CCN(S(=O)(=O)N2CCCCCC2)CC1,-4,-11
O=C(Nc1ccc(-c2cn3c(n2)SCC3)cc1)c1ccc(=O)[nH]n1,7,0
COc1cc(C=Nc2ccc(Cl)c(Cl)c2)ccc1O,3,2
Cc1cc2[nH]c(C(=O)Nc3cccc(Cl)c3F)c(CN3CCOCC3)c2s1,20,14
O=[N+]([O-])c1cc(S(=O)(=O)Nc2ccc3oc4c(c3c2)CCCC4)ccc1Cl,-9,75*
CN(C)S(=O)(=O)c1cc([N+](=O)[O-])ccc1N1CCCCCC1,-12,13
